Compound activity deposited in PubChem by National Center for Advancing Translational Sciences (NCATS).
Hits are enriched below; roughly 19% of the tested compounds scored in any of these assays.
TDP1 cell noCPT = qHTS for Inhibitors of human tyrosyl-DNA phosphodiesterase 1 (TDP1): qHTS in cells in absence of CPT. DT40 Tdp1-/- hTDP1 cells, no CPT, ATP luminescence, 48 h. Potency, µM (series often up to 46.2 µM), most hits filed as inhibitors. hit rate 15% among 420,000. AID 686978, 2013; also: nearly all actives have a fitted effect of over 55% in size
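Camptothecin absent (DMSO only). Human TDP1-complemented DT40 knockout cells, 400 cells/well, 37 °C for minimum 48 hr; ATP measured via CellTiter-Glo, 30 min dark incubation, luminescence.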
TDP1 cell CPT = growth inhibition of DT40 Tdp1-/-;hTDP1 cells with camptothecin (screen for TDP1 inhibitors). Potency, µM (titrated, usually from 46.2 µM), hits mostly inhibitors. AID 686979. chicken DT40 Tdp1-/-;hTDP1 cells + 20 nM CPT, ATP luminescence, 48 h. hit rate 12% among 420,000; also: nearly all actives have a fitted effect of over 55% in size
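Chicken DT40 Tdp1-/- cells stably complemented with human TDP1 were seeded at 400 cells/well in medium containing 20 nM camptothecin, exposed to pin-transferred compounds, and grown at 37 °C for at least 48 hr. Viability was read as ATP luminescence.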
IL1B secr inh = blocks inflammasome-driven IL-1 beta release; THP-1 LPS/ATP IL-1B secretion, AlphaLISA, 16 h; stronger effect = lower value; activity change, % at 57.5 µM; hit rate 4.7% among 360,000; AID 743279; in the data active = activity change below about -50%; inconclusive = mostly about -30% to -49%
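Secreted IL-1B measured by AlphaLISA bead assay after 16 h compound exposure of THP-1 cells; compounds (final up to 57.5 uM) added 1 h before LPS (250 ng/mL) and ATP (1.25 mM) stimulation; lower signal means less secretion.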
HT1080-NT tox = kills 2HG-producing HT-1080-NT fibrosarcoma cells; HT-1080-NT fibrosarcoma viability, CellTiter-Glo ATP luminescence, 48 h; Potency, µM (doses to about 46.1 µM), usual class: cytotoxic; hit rate 1.6% among 360,000;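 also: NT is the 2HG producing partner of a matched IDH1 knockdown line; nearly all actives have a fitted effect of over 55% in size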
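HT-1080-NT fibrosarcoma cells (2HG-overproducing), 750 cells/well in RPMI with 5% FBS, dosed after 2 h and incubated 48 h at 37C. CellTiter-Glo luminescence normalized to DMSO and no-cell wells; concentration-response curves fitted and classed.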
HT1080 IDH1KD tx = kills HT-1080 cells with IDH1 knockdown; HT-1080 IDH1 knockdown viability, ATP luminescence, 48 h; Potency, µM (series often up to 46.1 µM), hits mostly cytotoxic; hit rate 2% among 360,000
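% activity derives from luminescence (CellTiter-Glo), normalised to DMSO and no-cell wells. HT-1080-IDH1KD cells, 750/well, had 48 h compound exposure at 37 °C.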
Numbers stand for hits; - = inactive; ? = inconclusive; . = no result given. Unless noted, calls follow the shape of the dose curve; as a rule, active = well fitted curve in the direction sought with a large enough effect; inconclusive = small, poorly fitted or top-dose-only effect, or another doubt; inactive = no such curve, though single readings can be large; an effect the other way counts as inactive or inconclusive.

SMILES	TDP1 cell noCPT	TDP1 cell CPT	IL1B secr inh	HT1080-NT tox	HT1080 IDH1KD tx
CC(C)CC(NC(=O)CC12CC3CC(CC(C3)C1)C2)C(=O)NC1=NCCS1 (stereo not drawn)	25.9µM	?	-	-	-
CS(=O)(=O)c1ccc(NC(=O)CCN2C(=O)NC3(CCCC3)C2=O)cc1	-	-	-	-	-
CCC(=O)Nc1ccc2nc(SCCOc3ccccc3)sc2c1	-	-	.	.	.
O=C(NCCN1CCCCC1)Nc1ccc(F)cc1	-	-	-	-	-
CCOC(=O)CNC(c1ccccc1)c1cc(Br)ccc1NC(=O)c1ccc(Cl)cc1 (stereo not drawn)	6.51µM	10.3µM	.	.	.
O=C(CCN1CCC(c2ccccc2)C1)c1cccs1 (stereo not drawn)	2.6µM	1.8µM	-	?	4µM
CCOc1ccc(C=Nc2ccc(/C=C/c3ccnc4ccccc34)cc2)cc1OCC	10µM	16µM	.	.	.
CCc1ccc(OCc2ccc(C(=O)NCc3ccccn3)o2)cc1	?	-	-	-	-
CS(=O)(=O)N1CCN(Cc2ccc([N+](=O)[O-])cc2)CC1	-	-	-	-	-
CCc1ccc(NC(=O)c2cc(S(=O)(=O)N3CCCC3)ccc2F)cc1	12µM	15µM	-	-	-
Cc1ccc(C)c(-n2nnc3ccccc3c2=O)c1	?	-	-	-	-
Cc1ccc(C(=O)N/N=C/c2ccc(-c3ccccc3[N+](=O)[O-])o2)cn1	?	20.6µM	-	-	-
COc1cc(/C=N/NC(=O)c2ccc(-c3ccccc3)cc2)cc(OC)c1OC	?	21µM	-	-	-
CC(C)(CC(=O)O)CC(=O)N1CCCN(c2nccc(C(F)(F)F)n2)CC1	-	-	-	-	-
CCc1ccc(C2C(C#N)=C(N)N(N(C)C)C3=C2C(=O)CCC3)cc1 (stereo not drawn)	-	-	-	-	-
Cc1ccc(/C=N/NC(=S)N2CCOCC2)cc1	-	-	-	-	-
Cc1ccc2nc(NC(=O)c3ccc(Cl)s3)sc2c1	?	21µM	-	-	-
Cc1ccc(C)c(S(=O)(=O)Nc2ccc(C(=O)NCCCN3CCCC3=O)cc2)c1	-	-	-	-	-
CN1CCN(C(=O)c2cccc(-c3cnc4cnc(-c5ccccc5Oc5ccccc5)cn34)c2)CC1	13µM	18µM	-57	?	23µM
CCN1CCN(c2ccc(S(=O)(=O)N3CCCCC3)cc2NC(=O)c2ccc([N+](=O)[O-])o2)CC1	7.3µM	8.2µM	-	-	-
Cc1ccc(OCC(=O)Nc2cc(-c3nc4cc(Cl)ccc4o3)ccc2C)c(C)c1	-	-	.	.	.
CCCCN1CC(C)(C)Oc2cccc(F)c2S1(=O)=O	-	-	-	-	-
CN1CCN(c2cc(-c3ccccc3)nc3cc(-c4ccc(F)cc4)nn23)CC1	5.8µM	4.1µM	-96	-	-
NNC(=O)c1csc(-c2ccc(C(F)(F)F)cc2Cl)n1	-	-	?	-	-
CC(CCCN1CCCC1)Nc1ccnc2cc(Cl)ccc12 (stereo not drawn)	23µM	?	?	-	?
SMILES	TDP1 cell noCPT	TDP1 cell CPT	IL1B secr inh	HT1080-NT tox	HT1080 IDH1KD tx
CCc1ccc(C(=O)c2cn(CC(=O)Nc3cccc(OC)c3)c3ccc(OC)cc3c2=O)cc1	23µM	?	.	.	.
Cc1ccc(C)c(N2CCN(Cc3nnnn3C3CCCCC3)CC2)c1	?	?	-	-	-
Cc1ccc(NC(=O)c2cncc(Br)c2)cc1S(=O)(=O)N(C)C	15µM	?	-	-	-
CN(C1CCCCC1)S(=O)(=O)c1ccc2c(c1)c(=O)c(C(=O)NCc1ccc(F)cc1)cn2C	-	?	.	.	.
COc1cc2c(cc1OC)CN(C(=O)CSc1nc(C)cc(C)c1C#N)CC2	20.6µM	23.1µM	?	-	-
CC1(C(=O)NS(=O)(=O)C2CC2)CCCN(C(=O)c2cccc(C(F)(F)F)c2)C1 (stereo not drawn)	4.1µM	?	-	-	-
